The structures appear in SMILES notation. Where “and” joins values, the source holds several entries; their conditions need not be identical. Equal entries are not always repeated. A structure can be active in one record and inactive in another. Calls of active or inactive are those of the source. How the source made its calls: active means hit-call score of the fitted dose curve at least 0.9, where 1 is the maximum; inactive means score below 0.9.

Read-out in the test: Forkhead box O1 (FOXO1), FOXO1 (gene 2308)
The test can be described thus: LTEA_HepaRG_FOXO1: Life Technologies and Expression Analysis (LTEA) Assay for Forkhead box O1 (FOXO1) using HepaRG (AID 2283456). The following applies: mRNA level, 48 h; actives raise or lower the signal. The method, then:
LTEA_HepaRG is a cell based, multiplexed-readout assay that uses HepaRG, a human liver cell line, with measurements taken at 48 hours after chemical dosing on a 96-well plate.LTEA_HepaRG_FOXO1 is one of 102 assay component(s) measured in the LTEA HepaRG cell culture assay. It is a marker of Cell proliferation, survival, death.Data from the assay component LTEA_HepaRG_FOXO1 was analyzed into 1 endpoint. This assay endpoint, LTEA_HepaRG_FOXO1, was analyzed with bidirectional fitting relative to DMSO as the negative control and baseline of activity. Using a type of inducible reporter, measures of mRNA induction for gain or loss-of-signal activity can be used to understand regulation of transcription factor activity. To generalize the intended target to other relatable targets, this assay endpoint is annotated to the dna binding intended target family, where the subfamily is forkhead box protein.
A total of 1060 chemcials from the ToxCast library were tested in eight-point concentration-response experiments. Cell culture and cytotoxicity assays were conducted at Thermo Fisher Scientific's Custom Services facility (Madison, WI). A single lot of human HepaRG cells (Thermo Fisher Scientific, Frederick, MD) was used for the cell culture experiments. 96-well format collagen type I coated plates of human HepaRG cells were prepared using established methods. Briefly, cryopreserved HepaRG cells were thawed, plated at a density of approximately 100,000 cells/well in HepaRG Thaw, Plate, and General Purpose media (HPRG770, Thermo Fisher Scientific), and incubated for 48 hours. 0.5% DMSO was selected as vehicle control to balance the requisite need of DMSO in HepaRG cultures to maintain differentiation (for example, baseline metabolism, proportions of hepatocytes vs. cholangiocytes), while enabling further hepatic receptor pathway activation (for example, PXR and CAR) in response to chemical exposure. 48 hours after plating, the culture medium was replaced with HepaRG Serum-Free Incudtion Media. Cells were exposed to each test chemical in duplicate and maintained in CO2 incubators for another 48 hours. Chemical plates were thawed to room temperature and 200x concentrations of treatment groups were prepared. 8-point conentration-reponse curves were made with the highest exposure at 100 uM, followed by half-log dilutions, all in 0.5% DMSO. Each test plate contained variouse controls, induction positive controls (1mM phenobarbital), cytotoxicity positive controls ([…] aflatoxin B1), vehicle controls (0.5% DMSO), and total lysis controls (0.5% DMSO). Cell morphology images were taken using an Essen IncuCyte FLR automated microscope, with six 96-well plates imaged in about 24 minutes. Images were captured and exported and JPEG files. Spent culture media was transfered to black-well plates for the LDH assay, and remaining media was sorted at -80 C for later use. Cells were treated with RLT buffer and frozen until shipped for gene expression analysis. Total RNA was isolated from the cell suspension in 75 uL of Buffer RLT (Qiagen, Germantown, MD 20874) by Quintiles/Expression Analysis (Durham, NC) using a custom isolation procedure. Total RNA from each plate well was transferred to a preamplification plate. Fluidigm's 96.96 Dynamic ArrayTM (Fluidigm, Amsterdam, the Netherlands) technology was used for gene expression analyses by quantitative reverse transcription polymerase chain reaction (qRT-PCR, performed by Quintiles/Expression Analysis, Durham, NC)89. Standard TaqManTM Assays (Applied Biosystems/ThermoFisher Scientific, Foster City, CA) were used to assess the expression of 93 genes selected based on their selectivity and sensitivity to important hepatic receptors known to be modulated by environmental chemicals; importance in human hepatocyte functionality; and hepatotoxicity. […]
Take `CCCCOC(=O)[C@@H](C)Oc1ccc(Oc2ccc(C(F)(F)F)cn2)cc1`: the result was inactive.
Take `O=C(O)C1(C(=O)Nc2ccc(Cl)cc2Cl)CC1`: the result was inactive.
For `CCOC(=O)C(C)Oc1ccc(Oc2nc3ccc(Cl)cc3o2)cc1` (stereo not given), the outcome was inactive.
For the compound `S=C(S)NCCNC(=S)S.[Mn+2].[S-]C([S-])=NCCN=C([S-])[S-].[Zn+2]`, the outcome was inactive; the AC50 was 4.79 µM (active) and 9.06 µM (active).
For the compound `C#CCOC(=O)[C@@H](C)Oc1ccc(Oc2ncc(Cl)cc2F)cc1`, the outcome was inactive.
Take `CN(C)C(=O)Nc1ccc(Cl)c(Cl)c1`: the call was inactive.
In the case of `CCCOC(=O)NCCCN(C)C`, the outcome was inactive.
Same read-out and setting: to `COC(=O)c1ccccc1C(=O)O` belongs “inactive”.
With `CCOC(=O)NCCOc1ccc(Oc2ccccc2)cc1`, the half-maximal activity concentration (AC50) is 88.5 µM (active).
On to `CCCN(CCC)C(=O)SCC`, for which the result was inactive.
Take `CC(=O)S[C@@H]1CC2=CC(=O)CC[C@]2(C)[C@H]2CC[C@@]3(C)[C@@H](CC[C@@]34CCC(=O)O4)[C@H]12`: the compound was called inactive.
Same read-out and setting: to `COCCO` belongs “inactive”.
Consider `N[C@@H](Cc1cc(I)c(Oc2ccc(O)c(I)c2)c(I)c1)C(=O)O`, for which the call was inactive.
Same read-out and setting: to `C[C@]12C[C@H](O)[C@H]3[C@@H](CCC4=CC(=O)CC[C@@]43C)[C@@H]1CC[C@@H]2C(=O)CO` belongs “inactive”; to `c1ccc(Nc2ccccc2)cc1`, “inactive”.
With `CC(=O)[C@H]1CC[C@H]2[C@@H]3CCC4=CC(=O)CC[C@]4(C)[C@H]3CC[C@]12C`, the half-maximal activity concentration (AC50) was 80.5 µM (active).
With `CCCCC(CC)COC(=O)c1ccccc1C(=O)O` (stereo not given), the compound was called inactive.
As to `Cc1nn(C)c(Oc2ccccc2)c1C=NOCc1ccc(C(=O)OC(C)(C)C)cc1`, the AC50 is 2.81 µM (active).
Same read-out and setting: to `C=CCOC(Cn1ccnc1)c1ccc(Cl)cc1Cl` (stereo not given) belongs 78.1 µM (active); to `O=C(Nc1ccc([N+](=O)[O-])cc1Cl)c1cc(Cl)ccc1O`, 3.33 µM (active).
Consider `O=C(c1ccccc1)C1CCCCC1`, for which the compound was classed as inactive.
For the compound `OB(O)O`, the compound was called inactive.
Turning to `CCNc1nc(N)nc(Cl)n1`, the result was inactive.
With `CC1(C)C(C=C(Cl)Cl)C1C(=O)OCc1cccc(Oc2ccccc2)c1` (stereo not given), the call was inactive.
Take `CCN(CC)C(=O)c1cccc(C)c1`: the result was inactive.
As to `CCSC(=O)N(CC(C)C)CC(C)C`, the compound was called inactive.
Turning to `C#C[C@]1(O)CC[C@H]2[C@@H]3CCC4=CC(=O)CC[C@@H]4[C@H]3CC[C@@]21CC`, the result was inactive.
`CCOC(=O)COc1cc(-n2ncc(C(F)(F)F)c(C)c2=O)c(F)cc1Cl`: the compound was called inactive.
For the compound `CCN(Cc1c(F)cccc1Cl)c1c([N+](=O)[O-])cc(C(F)(F)F)cc1[N+](=O)[O-]`, the call was inactive.
As to `CCCCC(CC)CN1C(=O)C2C3C=CC(C3)C2C1=O` (stereo not given), the result was inactive.
On to `CCOC(=O)c1ccc(O)cc1`, for which the outcome was inactive.
As to `c1ccc2[nH]c(-c3cscn3)nc2c1`, the result was inactive.
As for `S=C([S-])NCCNC(=S)[S-].[Mn+2]`, the AC50 is 9.26 µM (active).
For the compound `COC(=O)c1ccc(I)cc1S(=O)(=O)NC(=O)Nc1nc(C)nc(OC)n1`, the result was inactive.
As to `CC(C)(c1ccc(O)cc1)c1ccc(O)cc1`, the compound was classed as inactive.
As for `CSC(=O)c1cccc2nnsc12`, the call was inactive.
On to `O=C(c1ccc(O)cc1O)c1ccc(O)cc1O`, for which the compound was classed as inactive.
The same measure, in the same setting: to `CCCN(CCC)c1c([N+](=O)[O-])cc(C(F)(F)F)c(N)c1[N+](=O)[O-]` belongs “inactive”.
For `Oc1ccc(C(c2ccc(O)cc2)C(Cl)(Cl)Cl)cc1`, the AC50 is 93.2 µM (active).

Usually AC50 stands for the concentration at which the activity in the assay is half-maximal.
